Experimental data from PubChem BioAssay (Tox21).
Records with an inconclusive call do not appear. Entries that show only a call come without a potency. Calls of active or inactive are those of the source. Calls come from the whole dose curve; as a rule, active = well fitted cell-killing curve with a large enough effect in the repeat runs; inconclusive = weak or mixed curves, or effect the other way; inactive = flat fitted curve, though single readings scatter. Numbered stars: 1 amine (or outer) side, 2 acyl side, 3 side chain; on linkers, the order of the positions; unused ones are H or OH. Bridge positions count the residues as written; N and C are the ends. Square brackets hold non-standard residues; d marks the D form. Peptide text beside a SMILES is read from it. I, II: the chains in the order shown. Actinocin(9to1) = Cc1c2oc3c(C)ccc(C(=O)[*:1])c3nc-2c(C(=O)[*:2])c(N)c1=O; NMeV = CN[C@H](C(=O)O)C(C)C; Sar = CNCC(=O)O

Assay: Nuclear factor erythroid 2-related factor 2/antioxidant responsive element (Nrf2/ARE) small molecule agonists: qHTS cell viability counter screen in human keratinocytes (AID 1919968); note: nearly all actives have a fitted effect of over 55% in size
Conditions: KeratinoSens HaCaT ARE cells viability, CellTiter-Fluor, 24 h; series mostly up to 92.4 µM
How it was run: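 Measured as CellTiter-Fluor fluorescence, this readout tracks cytotoxicity in the same wells as the ARE-luciferase screen. HaCaT reporter cells (1,500/well) received compounds after a 5 h pre-incubation and were exposed for 23 h.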
Potency is the fitted concentration of half-maximal effect.

| SMILES | activity change, negative = cytotoxicity | Potency |
| --- | --- | --- |
| Cc1cc(C)c(N=Nc2c(O)c(S(=O)(=O)O)cc3cc(S(=O)(=O)O)ccc23)cc1C | -4.24% [at 8.39 µM] (inactive) | – |
| CC(=O)Nc1c(I)cc(I)c(C(=O)O)c1I | – | inactive |
| C=COCCOCCOCCOC=C | – | inactive |
| O=C1OC(=O)c2ccc3c4c(ccc1c24)C(=O)OC3=O | – | inactive |
| CC(=O)[O][Al][O]C(C)=O | – | inactive |
| COc1ccc2cc(C=O)ccc2c1 | – | inactive |
| Cc1occc1S | – | inactive |
| CCCN1CCCC[C@H]1C(=O)Nc1c(C)cccc1C | – | inactive |
| Cc1ccc(NC(=O)N(C)C)cc1NC(=O)N(C)C | – | inactive |
| CCN(CC)CCN | – | inactive |
| O=[N+]([O-])c1ccccc1Nc1ccccc1 | – | inactive |
| NC(=O)c1ncn([C@@H]2O[C@H](CO)[C@@H](O)[C@H]2O)c1O | – | inactive |
| O=C(O)[C@@H]1[C@H]2C[C@H]3c4[nH]c5ccccc5c4CCN3C[C@@H]2CC[C@@H]1O | – | inactive |
| CC1(C)C(C=C(Cl)Cl)C1C(=O)OCc1cccc(Oc2ccccc2)c1 (centres undefined) | – | inactive |
| CC[C@]1(O)C[C@@H]2CN(CCc3c([nH]c4ccccc34)[C@@](C(=O)OC)(c3cc4c(cc3OC)N(C)[C@H]3[C@@](O)(C(=O)OC)[C@H](OC(C)=O)[C@]5(CC)C=CCN6CC[C@]43[C@@H]65)C2)C1 | – | inactive |
| O=C(O)c1ccccc1OP(=O)(O)O | – | inactive |
| CCCCN(CCO)CCO | – | inactive |
| COC(OC)C(C)c1ccccc1 (centres undefined) | – | inactive |
| Nc1cc(=O)[nH]c(N)n1 | – | inactive |
| CCOC(OCC)OCC | – | inactive |

| SMILES | activity change, negative = cytotoxicity | Potency |
| --- | --- | --- |
| C=CCOC(=O)CCCCCC | – | inactive |
| O=C(O)[C@@H](O)[C@H](O)[C@H](O)[C@@H](O)C(=O)O | – | inactive |
| CCCCCCCCCC(C)=O | – | inactive |
| OC/C=C/CO | – | inactive |
| CCCCCCCCCCCCC(=O)O | – | inactive |
| Cc1ccc(S(=O)(=O)NC(=O)NC2CCCC2)cc1 | – | inactive |
| CCCC(=O)c1ccccc1 | – | inactive |
| NC(=O)c1cccc([N+](=O)[O-])c1 | – | inactive |
| COc1c2ccoc2cc2oc(=O)ccc12 | – | inactive |
| CC(C)c1cccc(C(C)C)c1N | – | inactive |
| CCCCCCCCC1CCC(=O)O1 (centres undefined) | – | inactive |
| Cc1cccc(Cl)c1 | – | inactive |
| CO[Si](C)(C)OC | – | inactive |
| COCc1ccc(COC)cc1 | – | inactive |
| c1c[nH]cn1 | – | inactive |
| OC1(c2ccc(Cl)cc2)CCNCC1 | – | inactive |
| Cc1c2oc3c(C)ccc(C(=O)N[C@@H]4C(=O)N[C@H](C(C)C)C(=O)N5CCC[C@H]5C(=O)N(C)CC(=O)N(C)[C@@H](C(C)C)C(=O)O[C@@H]4C)c3nc-2c(C(=O)N[C@@H]2C(=O)N[C@H](C(C)C)C(=O)N3CCC[C@H]3C(=O)N(C)CC(=O)N(C)[C@@H](C(C)C)C(=O)O[C@@H]2C)c(N)c1=O (I: T[dV]P[Sar][NMeV] / II: T[dV]P[Sar][NMeV]; ester I:1-I:C, II:1-II:C; linker I:N-II:N via Actinocin(9to1)) | – | 42.1 nM (active) |
| C1CCCCC1 | – | inactive |
| Cc1ccc(C(C)c2ccc(C)c(C)c2)cc1C | – | inactive |
